Compound activity: PubChem, National Center for Advancing Translational Sciences (NCATS)
Hits are enriched below; roughly 21% of the tested compounds scored in any of these assays.
CHX counter = Cycloheximide Counterscreen for Small Molecule Inhibitors of Shiga Toxin | cell reporter, cycloheximide protein synthesis inhibition counterscreen | max response, % | hit rate 12% among 300,000 | AID 2314, 2010; in the data active = max response mostly above about 13%, no sharp cut-off; inactive = mostly below about 14%; also: read at 38.3 µM for the half of the compounds with a filed dose; 0% is about no effect
NS1 inh = qHTS Assay for Inhibitors of Influenza NS1 Protein Function; Potency, µM (titrated, usually from 46.1 µM), without a hit: at the top dose activity, positive = more growth; hit rate 0.4% among 270,000; also: potency is read from the fitted curve at half-maximal effect; actives are rising curves; nearly all actives have a fitted effect of over 50% in size
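Compounds were scored for reversing the slow growth caused by influenza A NS1 in S. cerevisiae, measured by optical density at 600 nm. Assay medium contained 2% galactose at pH 6.0; NS1-free yeast of the same strain were the positive control.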
Pf growth 48h = Primary qHTS for delayed death inhibitors of the malarial parasite plastid, 48 hour incubation. P. falciparum luciferase growth in erythrocytes, 48 h. Potency, µM (doses to about 28.7 µM), for inactives: at the highest dose activity change, negative = inhibition, actives largely listed as inhibitors. hit rate 5.9% among 310,000; active = well fitted inhibition curve with a large enough effect; inconclusive = small, poorly fitted or top-dose-only effect, or another doubt; inactive = no such curve, though single readings can be large or run the other way; also: potency is read from the fitted curve at half-maximal effect; % is scaled to controls: 0 for no effect and ±100 for the full control effect
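Luminescence readout; reporter = integrated firefly luciferase in P. falciparum. RBC culture at 2% hematocrit, 0.1% parasitemia final, 37 C/5% CO2; decreased signal taken as growth inhibition.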
Pf growth 96h = Primary qHTS for delayed death inhibitors of the malarial parasite plastid, 96 hour incubation | P. falciparum luciferase reporter growth, 96 h | Potency, µM (top dose mostly 28.7 µM), for inactives: at the highest dose activity change, negative = inhibition, usual class: inhibitors | hit rate 6.9% among 320,000 | AID 504834, 2011; active = well fitted inhibition curve with a large enough effect; inconclusive = small, poorly fitted or top-dose-only effect, or another doubt; inactive = no such curve, though single readings can be large or run the other way; also: potency is read from the fitted curve at half-maximal effect; % is scaled to controls: 0 for no effect and ±100 for the full control effect
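Parasite growth measured via integrated firefly luciferase reporter in P. falciparum. Infected erythrocytes at 2% hematocrit, 0.05% parasitemia final were treated 96 hours at 37 C under 5% CO2, and luminescence was read.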
SARS PLpro yeast = qHTS of Yeast-based Assay for SARS-CoV PLP; S. cerevisiae expressing SARS-CoV PLpro, growth rescue; Potency, µM (doses to about 32.9 µM), without a hit: at the top dose activity, positive = growth rescue, most hits filed as activators; hit rate 0.19% among 330,000; AID 485353, 2010; also: potency is read from the fitted curve at half-maximal effect; 0% is about no effect; nearly all actives have a fitted effect of over 55% in size
Shiga inhibitor = A qHTS for Small Molecule Inhibitors of Shiga Toxin. inhibition, % at 38.7 µM. Vero cells, Shiga toxin protein synthesis inhibition reporter. AID 2315, 2010. hit rate 9.2% among 290,000; in the data active = inhibition mostly above about 28%, no sharp cut-off; inactive = mostly below about 43%; also: 0% is about no effect
Flu NS1 inh = Assay for Inhibitors of Influenza NS1 Protein Function: Hit Validation. shares compounds with NS1 inh. influenza NS1 function cell assay, 15-point titration. activity change, negative = inhibition, % at 32.9 µM. 1,400 tested, under 10 active. AID 492980, 2010; also: 0% is about no effect
Numbers without * were called inactive; ? = inconclusive; . = no result shown; [ ] = another dose, or the depositor's remark. Unless noted, calls follow the shape of the full dose curve.

SMILES | CHX counter | NS1 inh | Pf growth 48h | Pf growth 96h | SARS PLpro yeast | Shiga inhibitor | Flu NS1 inh
Cc1ccc(-c2nc3cnccn3c2Nc2ccccc2)o1 | 15 | -79% | . | -19% | -9% | 12 | .
CCC(C)n1c(SCC(=O)NC(=O)Nc2ccc3c(c2)OCCO3)nc2ccccc2c1=O (stereo not drawn) | 10 | -9% | ? | 5% | -1% | 7 | .
O=C(Cc1c(F)cccc1Cl)OCN1C(=O)c2ccccc2C1=O | -1 | 2.2µM* | 2% | 80% | 9% | -8 | -6
O=C(CNS(=O)(=O)c1ccccc1)NNC(=O)C(Cl)Cl | 8 | 11% | 5% | 1% | -2% | 13 | .
COC(=O)c1cc(OC)c(OC)cc1NC(=S)N1CCCC(CO)C1 (stereo not drawn) | -3 | -6% | 4% | . | 0% | -7 | .
Cc1ccc(S(=O)(=O)N(Cc2ccccc2)c2ccccc2C(=O)Nc2ccccc2C(=O)NCc2ccco2)cc1 | 31* | 7.9µM* | 10µM* | ? | 17% | 55* | -20
CCC(Sc1nnc(C)s1)C(=O)Nc1nccs1 (stereo not drawn) | -1 | 4% | 13% | . | 1% | 3 | .
COc1ccc(NS(=O)(=O)c2cc(NC(=O)/C=C/c3cc(OC)ccc3OC)ccc2N2CCCCC2)cc1 | -1 | 10µM* | 4.1µM* | 2.6µM* | 0% | 26 | 17
O=C(NCC1CCCO1)C(c1cccs1)N(Cc1cccs1)C(=O)c1ccc(-c2ccccc2)[nH]1 (stereo not drawn) | 9 | 13µM* | ? | 82% | 1% | 21 | -30
Cc1cc(C)n2nc(SCC(=O)Nc3c(C)n(C)n(-c4ccccc4)c3=O)nc2n1 | 2 | 5µM* | 10% | ? | 3% | -9 | 8
CC(CNC(=O)c1cccnc1)NC(=O)c1cccnc1 (stereo not drawn) | . | . | -6% | 8% | . | . | .
Cc1ccc(C(=O)OC/C(O)=C(\C#N)c2nc3ccccc3[nH]2)cc1S(=O)(=O)N1CCOCC1 | 9 | 10µM* | 8% | ? | -16% | 8 | 18
Cc1ccc(Cl)cc1N1CCN(C(CC(C)C)c2nnnn2CC2CCCO2)CC1 (stereo not drawn) | 5 | -4% | ? | 0% | -7% | 25 | .
CCC1c2ccc(C)n2CCN1C(=O)Nc1ccccc1OC (stereo not drawn) | 15* | 16µM* | ? | 111% | -1% | 29* | 3
CCOC(=O)c1c(C)[nH]c(C(=O)C(C)OC(=O)c2cccc(OCc3c(C)noc3C)c2)c1C (stereo not drawn) | 17* | 13µM* | -24% | 1% | -2% | 29 | -8
COC(=O)c1ccc(Sc2ccccc2NS(=O)(=O)c2ccc(C)cc2)nc1 | 3 | ? | 0% | -14% | 6% | -19 | ?
CCOC(=O)C1=C(C)N=C2SC(C(=O)OC)=CC(=O)N2C1c1cccc(OC)c1 (stereo not drawn) | -3 | 14µM* | 7.4µM* | -16% | -11% | -3 | -19
COc1cc2c(cc1OC)-c1cc(Nc3ccc(C)cc3)nc(=O)n1CC2 | 9 | 3% | ? | ? | 0% | -2 | .
CC(C)NS(=O)(=O)c1ccc(OCC(=O)Nc2cccc(F)c2)cc1 | 9 | ? | -11% | 42% | 0% | 8 | 18
O=C1NC(c2ccccc2Cl)Nc2ccccc21 (stereo not drawn) | -4 | 1% | 10% | 3%[5.75 µM] | 5% | -27 | .
CCN(CC)CC(=O)Nc1ccc(Oc2ccc(NC(=O)CN(CC)CC)cc2)cc1 | 7 | 3% | ? | 3% | 0% | 2 | .
O=C(NC(=S)Nc1ccc(N2CCCC2)cc1)c1ccccc1[N+](=O)[O-] | 13 | ? | 69% | 4% | 14% | 40* | 2
O=C(Nc1ccc(S(=O)(=O)Nc2nccs2)cc1)c1cc(-c2ccccc2)nc2ccccc12 | -6 | 11µM* | -2% | ? | -8% | -3 | 1
CCOC(=O)c1cc(-c2ccccc2)sc1NC(=O)CN1C(=O)NC(CC)(c2ccc(F)cc2)C1=O (stereo not drawn) | 2 | 11µM* | ? | . | -8% | -7 | -24
Cc1cc(NC(=O)CSc2nc(=O)cc(N)n2-c2ccc(Cl)cc2)no1 | 5 | . | 1% | ? | -4% | -4 | .
SMILES | CHX counter | NS1 inh | Pf growth 48h | Pf growth 96h | SARS PLpro yeast | Shiga inhibitor | Flu NS1 inh
C=CCOc1ccc(C2=NOC(C(=O)Nc3ccc4c(c3)OCCO4)C2)cc1OC (stereo not drawn) | 13 | -10% | -3% | -7% | 1% | 17 | .
COc1ccc(Nc2nc(NCc3ccco3)nc(N/N=C/c3ccc(O)cc3)n2)cc1 | 16* | 11µM* | ? | 16% | -26% | 70* | ?
O=C(Cn1cnc2c(nnn2Cc2ccc(F)cc2)c1=O)N1CCN(c2ccccc2)CC1 | -1 | -8% | ? | -5% | -1% | -14 | .
O=C(CSc1nnc(-c2ccc(O)cc2)n1-c1ccccc1)CC(=O)Nc1ccccc1 | 7 | 10µM* | -18% | -12% | -4% | -7 | 23
COc1cccc(CN(C(=O)CN2C(=O)c3ccccc3S2(=O)=O)C(C(=O)NCC2CCCO2)c2ccco2)c1 (stereo not drawn) | -8 | ? | 2% | 5% | 13% | -11 | -27
CCOC(=O)c1cc(C)sc1/N=C/C1=C(O)CCCC1=O | -2 | 25% | 13% | 21% | -11% | 39 | .
COc1ccccc1C(=O)NNC(=S)NC(=O)c1sc2ccccc2c1Cl | -2 | ? | 12% | ? | 11% | -8 | ?
CCCCn1c(SCC(=O)N2c3ccccc3Sc3ccccc32)nc2c1c(=O)n(C)c(=O)n2C | -1 | 11µM* | 1.7µM* | . | -35% | -1 | 4
O=C(c1ccc(Cl)cc1)N1CCn2c1nc1ccccc12 | -4 | . | -15%[5.75 µM] | 16% | 0% | 4 | .
COc1ccc(C(=O)OCC(=O)NC2CCCC2)cc1OC | -1 | -3% | 19% | 23% | 0% | -5 | .
COc1ccc(CNC(=O)CCc2c(C)nc3ncnn3c2C)cc1 | 7 | 5µM* | -28% | ? | 6% | 14 | 0
COc1ccccc1NC(C)C(=O)N/N=C/c1ccccc1OCc1cccc(Br)c1 (stereo not drawn) | 5 | 16µM* | -5% | 54% | -7% | 30 | -13
CN1CCN(C(=S)Nc2ccc([N+](=O)[O-])cc2)CC1 | 6 | 4% | 36% | -4% | -1% | 1 | .
O=C1CC(N2CCN(S(=O)(=O)c3cccc(C(F)(F)F)c3)CC2)C(=O)N1Cc1ccccc1 (stereo not drawn) | -4 | -5% | ? | 19% | -12% | -1 | .
CCC(NC(=O)Nc1ncccc1C)(C(F)(F)F)C(F)(F)F | -2 | -12% | 6% | 11% | 0% | 37 | .
COc1ccccc1N(C(=O)c1ccco1)C(C(=O)NC1CCCC1)c1ccc(N2CCOCC2)cc1 (stereo not drawn) | -2 | -2% | ? | 16% | 0% | -8 | .
Cc1ccc(S(=O)(=O)N2CCCCC2)cc1C(=O)N(C)CC(=O)Nc1ccc(Cl)c(C(F)(F)F)c1 | 0 | 10µM* | ? | ? | -2% | -6 | -14
